# From PubChem BioAssay (NCATS)
# A number with no mark means an inactive call. Inconclusive results are not listed. Where a call stands in place of a potency, no number is given. Active and inactive are the calls of the source. Unless noted, calls follow the shape of the dose curve; as a rule, active = well fitted curve in the direction sought with a large enough effect; inconclusive = small, poorly fitted or top-dose-only effect, or another doubt; inactive = no such curve, though single readings can be large; an effect the other way counts as inactive or inconclusive.
# Experiments:
# [1] = NS1 protein of Zika virus - qHTS assay to identify small molecule inhibitors in human HEK 293 cells (AID 1347053); also: nearly all actives have a fitted effect of over 55% in size
# How it was run: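 In this cell-based screen, HEK 293 cultures received compound for one hour before Zika MR766 at MOI = 0.5. NS1 was quantified 24 hours later by TR-FRET, normalized to virus-free wells and infected wells.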
# [2] = biological target: T1, Tyrosine-protein phosphatase non-receptor type substrate 1 (Homo sapiens) + Leukocyte surface antigen CD47 (Homo sapiens) (UniProt P78324+Q08722); assay: CD47-SIRPalpha protein protein interaction - LANCE assay qHTS validation (AID 1347057; active = well fitted curve in the direction sought with a large enough effect in the signal ratio, with a control signal flat, not every such curve was filed as active; the % refers to the signal ratio)
# T1 sequence (P78324 whole entry, looked up, the tested form may be a part): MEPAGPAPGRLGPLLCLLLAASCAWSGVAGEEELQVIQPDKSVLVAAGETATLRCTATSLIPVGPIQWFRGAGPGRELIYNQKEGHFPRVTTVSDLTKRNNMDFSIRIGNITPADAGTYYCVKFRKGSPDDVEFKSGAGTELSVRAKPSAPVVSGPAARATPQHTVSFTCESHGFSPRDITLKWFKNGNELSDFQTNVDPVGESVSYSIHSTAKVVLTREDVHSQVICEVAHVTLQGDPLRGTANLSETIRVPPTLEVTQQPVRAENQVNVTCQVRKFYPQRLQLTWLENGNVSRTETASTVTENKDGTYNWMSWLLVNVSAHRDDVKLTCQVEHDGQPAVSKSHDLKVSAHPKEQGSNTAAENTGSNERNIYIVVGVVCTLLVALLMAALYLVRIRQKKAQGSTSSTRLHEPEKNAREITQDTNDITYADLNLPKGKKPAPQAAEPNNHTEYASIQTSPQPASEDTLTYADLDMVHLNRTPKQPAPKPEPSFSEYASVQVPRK
# T1 sequence (Q08722 whole entry, looked up, the tested form may be a part): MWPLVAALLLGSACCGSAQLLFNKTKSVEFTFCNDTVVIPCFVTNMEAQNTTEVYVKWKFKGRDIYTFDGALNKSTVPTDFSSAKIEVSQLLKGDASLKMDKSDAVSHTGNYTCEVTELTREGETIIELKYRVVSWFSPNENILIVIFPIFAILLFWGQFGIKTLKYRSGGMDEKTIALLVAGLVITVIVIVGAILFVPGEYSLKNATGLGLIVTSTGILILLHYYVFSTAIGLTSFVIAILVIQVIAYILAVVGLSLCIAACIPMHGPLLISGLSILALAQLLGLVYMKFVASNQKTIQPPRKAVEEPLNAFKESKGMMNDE
# How it was run: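 Inhibition of soluble CD47/SIRPalpha ectodomain association by titrated compounds, measured as 665/615 nm time-resolved FRET ratio after sequential 30 min room-temperature incubations.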
# [3] = biological target: T1, Tyrosine-protein phosphatase non-receptor type substrate 1 (Homo sapiens) + Leukocyte surface antigen CD47 (Homo sapiens); assay: CD47-SIRPalpha protein protein interaction - HTRF assay qHTS validation (AID 1347058; active = well fitted curve in the direction sought with a large enough effect in the signal ratio, not every such curve was filed as active; the % refers to the signal ratio)
# How it was run: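 Soluble extracellular domains (6His-CD47, Avi-tag-biotinylated SIRPalpha) in PBS pH 7.4 with 0.05% IGEPAL CA-630. Compounds were preincubated 30 min at RT with CD47 and anti-His-Eu, then SIRPalpha and SAV-XL665 were added. TR-FRET 665/615 ratio.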
# [4] = biological target: Parathyroid hormone/parathyroid hormone-related peptide receptor (Homo sapiens) (UniProt Q03431); assay: qHTS for PTHR1 Agonists: Optimization Screen against the NCGC LOPAC library (AID 1347079);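 also: GloSensor cAMP luminescence in HEK-293 GP2 cells expressing human PTHR1 with IBMX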
# Sequence of Parathyroid hormone/parathyroid hormone-related peptide receptor (Homo sapiens) (Q03431 whole entry, looked up): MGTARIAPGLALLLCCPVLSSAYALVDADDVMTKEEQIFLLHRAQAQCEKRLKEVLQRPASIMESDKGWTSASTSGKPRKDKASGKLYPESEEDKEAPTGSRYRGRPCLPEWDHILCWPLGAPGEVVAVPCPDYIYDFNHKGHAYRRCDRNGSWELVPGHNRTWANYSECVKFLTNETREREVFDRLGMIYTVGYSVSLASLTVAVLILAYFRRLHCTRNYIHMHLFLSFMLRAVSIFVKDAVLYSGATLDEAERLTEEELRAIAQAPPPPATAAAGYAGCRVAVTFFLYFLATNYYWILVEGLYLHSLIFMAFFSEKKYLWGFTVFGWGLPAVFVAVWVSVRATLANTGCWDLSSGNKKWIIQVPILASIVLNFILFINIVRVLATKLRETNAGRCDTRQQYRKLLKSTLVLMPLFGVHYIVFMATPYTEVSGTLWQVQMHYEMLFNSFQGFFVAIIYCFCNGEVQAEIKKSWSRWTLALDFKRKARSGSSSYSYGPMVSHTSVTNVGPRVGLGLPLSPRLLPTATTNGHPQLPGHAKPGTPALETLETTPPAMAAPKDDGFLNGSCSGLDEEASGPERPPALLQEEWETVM
# How it was run: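 Signal increase flags agonism. GP2 cells, derived from HEK-293, express human PTHR1 and a GloSensor cAMP construct.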
# [5] = biological target: N-terminal Xaa-Pro-Lys N-methyltransferase 1 (Homo sapiens) (UniProt Q9BV86); assay: qHTS Assay for Inhibitors of N-terminal methyltransferase 1 (NTMT1): LOPAC validation of the NTMT1 SAHH-coupled ThioGlo3 Assay (AID 1347143);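 also: SAH from peptide methylation measured as thiol fluorescence via SAHH coupling and ThioGlo3; nearly all actives have a fitted effect of over 70% in size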; also: potency is read from the fitted curve at half-maximal effect
# Sequence of N-terminal Xaa-Pro-Lys N-methyltransferase 1 (Homo sapiens) (Q9BV86 whole entry, looked up): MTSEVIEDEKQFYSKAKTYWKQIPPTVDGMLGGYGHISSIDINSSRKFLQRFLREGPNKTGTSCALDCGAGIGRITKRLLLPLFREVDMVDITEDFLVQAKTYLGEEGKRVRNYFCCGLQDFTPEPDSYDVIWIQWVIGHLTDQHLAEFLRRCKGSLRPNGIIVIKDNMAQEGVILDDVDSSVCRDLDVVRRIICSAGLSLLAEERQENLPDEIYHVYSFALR
# How it was run: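 NTMT1 125nM + cpds (various conc.), 1 min RT; add SAM 100uM/SAHH 10uM/ThioGlo3 15uM (addition mix). SAHH-coupled thiol detection, Ex340/Em450, t0 and 30 min RT; signal normalized to background. LOPAC 1280-cpd pilot.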
# [6] = tested on: Zika virus NS2B-NS3 protease (unlinked); assay: Optimization of GU AMC qHTS for Zika virus inhibitors: Unlinked NS2B-NS3 protease assay (AID 1347151); also: nearly all actives have a fitted effect of over 80% in size; also: potency is read from the fitted curve at half-maximal effect
# How it was run: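 Fluorescence gain (340/450 nm) over 15 min at room temperature, ~20% conversion, gave percent inhibition fitted to a 4-parameter Hill equation; enzyme was unlinked NS2B-NS3 (25 nM final), pH 8.0 Tris buffer.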
# [7] = tested on: Zika virus NS2B-NS3 protease (unlinked complex); assay: Confirmatory screen GU AMC qHTS for Zika virus inhibitors (AID 1347153); also: nearly all actives have a fitted effect of over 70% in size; also: potency is read from the fitted curve at half-maximal effect
# How it was run: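 Noncovalent NS2B hydrophilic domain/NS3 protease complex (25 nM) in 10 mM Tris-HCl pH 8.0, 0.01% Tween 20 was preincubated 15 min at room temperature with compounds. Then 10 µM AMC substrate (Km 18.3 µM) was added; fluorescence was read over 15 min and fitted to a 4-parameter Hill equation.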
# [8] = Confirmatory screen NINDS Rhodamine qHTS for Zika virus inhibitors (AID 1347161); also: nearly all actives have a fitted effect of over 60% in size; also: potency is read from the fitted curve at half-maximal effect
# How it was run: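 In 10 mM Tris-HCl pH 8.0 containing 0.01% Tween 20, linked NS2B-NS3 protease (25 nM final) is exposed to test compounds for 15 min. Cleavage of 1.5 microM Rhodamine110 substrate is tracked by fluorescence over 15 min.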
# [9] = tested on: Zika virus NS2B-NS3 protease (linked); assay: 384 well plate NINDS AMC confirmatory qHTS for Zika virus inhibitors (AID 1347163); also: nearly all actives have a fitted effect of over 50% in size; also: potency is read from the fitted curve at half-maximal effect
# How it was run: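 Enzyme (5, 30 or 60 nM final) first met test compounds for ~15 min. The AMC-tagged peptide Ac-VKTGKR-AMC followed at 30 microM. Fluorescence was then recorded at 25 min and scaled against no-enzyme and no-inhibitor wells.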
# [10] = tested on: Zika virus NS2B-NS3 protease (linked construct); assay: 384 well plate NINDS Rhodamine confirmatory qHTS for Zika virus inhibitors (AID 1347164);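 also: fluorescence from protease cleavage of Ac-LKRR-rhodamine 110 substrate; potency is read from the fitted curve at half-maximal effect; nearly all actives have a fitted effect of over 65% in size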
# How it was run: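 Fluorescence at 485/538 nm was measured 25 minutes after adding 10 microM Ac-LKRR-Rd substrate, in the dark at room temperature. The protease (5, 30 or 60 nM final) had been preincubated ~15 minutes with compound; aprotinin as control.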
# [11] = HepG2 cells viability qHTS for Zika virus inhibitors (AID 1347168)
# How it was run: (§1)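 Luminescent ATP readout (CellTiter Glo) after 30 min at 37 degrees C gives viability; cells in DMEM + 4% FBS were treated 24 to 48 hours with compound, following overnight attachment.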
# [12] = biological target: T1, Tyrosine-protein phosphatase non-receptor type substrate 1 (Homo sapiens) + Leukocyte surface antigen CD47 (Homo sapiens); assay: CD47-SIRPalpha protein protein interaction - Alpha assay qHTS validation (AID 1347059);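 also: bead proximity luminescence from CD47 binding SIRPalpha after compound preincubation with SIRPalpha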
# How it was run: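 AlphaScreen signal between CD47-His (12.5 nM) and biotin-SIRPalpha (25 nM) soluble extracellular domains, bead-captured via Ni-NTA and streptavidin. Compounds, in 7-point titrations, met SIRPalpha 30 min before CD47; PBS pH 7.4 with 0.05% IGEPAL.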
# [13] = tested on: Zika virus NS2B-NS3 protease; assay: Primary screen GU AMC qHTS for Zika virus inhibitors (AID 1347154); also: nearly all actives have a fitted effect of over 70% in size
# How it was run: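 Fluorogenic AMC-substrate cleavage by noncovalent NS2B-NS3 protease complex (25 nM, pH 8.0 Tris buffer with Tween 20) followed for 15 minutes at room temperature (~20% conversion). Percent inhibition from ex340/em450 signal change, fitted by 4-parameter Hill equation.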
# [14] = biological target: Lysine-specific demethylase 5B (Homo sapiens) (UniProt Q9UGL1); assay: Optimization screen for KDM5B Histone Demethylases FDH coupled qHTS against the LOPAC library (AID 1347166); settings: KDM5B demethylation, FDH-coupled NADH fluorescence (FDH is formaldehyde dehydrogenase); at 57.5 µM (top of the series)
# Sequence of Lysine-specific demethylase 5B (Homo sapiens) (Q9UGL1 whole entry, looked up): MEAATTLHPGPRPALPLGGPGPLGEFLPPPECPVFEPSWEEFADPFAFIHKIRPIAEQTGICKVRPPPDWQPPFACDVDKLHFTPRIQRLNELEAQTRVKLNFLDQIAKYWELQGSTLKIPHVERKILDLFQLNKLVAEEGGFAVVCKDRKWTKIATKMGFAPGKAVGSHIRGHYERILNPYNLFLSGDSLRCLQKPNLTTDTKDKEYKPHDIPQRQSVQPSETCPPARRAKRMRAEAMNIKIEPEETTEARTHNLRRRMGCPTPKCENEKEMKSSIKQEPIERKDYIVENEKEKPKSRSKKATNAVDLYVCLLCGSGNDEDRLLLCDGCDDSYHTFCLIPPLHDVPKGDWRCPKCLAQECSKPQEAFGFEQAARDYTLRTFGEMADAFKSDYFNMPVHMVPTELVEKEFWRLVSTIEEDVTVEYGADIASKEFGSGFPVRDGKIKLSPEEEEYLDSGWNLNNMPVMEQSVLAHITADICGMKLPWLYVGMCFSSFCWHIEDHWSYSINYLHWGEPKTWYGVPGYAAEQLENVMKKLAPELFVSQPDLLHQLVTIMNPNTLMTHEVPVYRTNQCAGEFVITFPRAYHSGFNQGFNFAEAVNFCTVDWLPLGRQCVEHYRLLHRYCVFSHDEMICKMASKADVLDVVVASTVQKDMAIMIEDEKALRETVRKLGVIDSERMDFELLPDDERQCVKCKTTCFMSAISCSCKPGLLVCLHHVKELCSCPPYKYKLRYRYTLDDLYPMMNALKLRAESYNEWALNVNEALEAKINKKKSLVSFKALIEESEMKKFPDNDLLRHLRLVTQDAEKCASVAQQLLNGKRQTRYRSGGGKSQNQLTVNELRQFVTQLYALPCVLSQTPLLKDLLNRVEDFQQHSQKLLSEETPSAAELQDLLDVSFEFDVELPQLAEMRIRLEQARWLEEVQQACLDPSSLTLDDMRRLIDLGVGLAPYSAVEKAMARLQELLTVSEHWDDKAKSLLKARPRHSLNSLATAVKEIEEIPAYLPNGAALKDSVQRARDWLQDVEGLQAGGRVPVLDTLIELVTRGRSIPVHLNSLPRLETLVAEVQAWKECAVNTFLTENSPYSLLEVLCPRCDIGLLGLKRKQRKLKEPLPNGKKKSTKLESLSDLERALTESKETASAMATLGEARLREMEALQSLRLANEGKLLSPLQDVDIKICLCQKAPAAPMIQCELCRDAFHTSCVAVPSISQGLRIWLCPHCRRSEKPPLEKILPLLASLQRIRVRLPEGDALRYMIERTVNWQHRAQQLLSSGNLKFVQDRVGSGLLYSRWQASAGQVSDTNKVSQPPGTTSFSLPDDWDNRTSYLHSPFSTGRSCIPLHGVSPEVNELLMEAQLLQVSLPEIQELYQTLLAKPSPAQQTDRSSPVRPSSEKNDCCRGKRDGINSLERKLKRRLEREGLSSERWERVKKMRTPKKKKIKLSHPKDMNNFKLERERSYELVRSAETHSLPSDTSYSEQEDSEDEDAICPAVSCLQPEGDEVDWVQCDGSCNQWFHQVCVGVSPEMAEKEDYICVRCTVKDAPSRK
# How it was run: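 KDM5BDeltaAP (200nM final) in 50mM HEPES pH 7.5, 0.01% Tween-20 was preincubated with compound for 10 min at room temperature. A substrate mix of 12.5uM H3K4Me3, 25uM a-ketoglutarate, ascorbate, Fe2+, NAD+ and formaldehyde dehydrogenase was then added. NADH fluorescence (340/450 nm) was read initially and after 30 min.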
# Furin (Homo sapiens) = Furin (Homo sapiens) (UniProt P09958); assay: Furin counterscreen qHTS for Zika virus inhibitors (AID 1347149);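 also: purified recombinant full-length human furin enzyme at 5 nM; fluorescence gain from furin cutting a BOC-RVRR-AMC peptide substrate over 15 min; top concentration of the series differs between compounds; nearly all actives have a fitted effect of over 70% in size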
# Sequence of Furin (Homo sapiens) (P09958 whole entry, looked up): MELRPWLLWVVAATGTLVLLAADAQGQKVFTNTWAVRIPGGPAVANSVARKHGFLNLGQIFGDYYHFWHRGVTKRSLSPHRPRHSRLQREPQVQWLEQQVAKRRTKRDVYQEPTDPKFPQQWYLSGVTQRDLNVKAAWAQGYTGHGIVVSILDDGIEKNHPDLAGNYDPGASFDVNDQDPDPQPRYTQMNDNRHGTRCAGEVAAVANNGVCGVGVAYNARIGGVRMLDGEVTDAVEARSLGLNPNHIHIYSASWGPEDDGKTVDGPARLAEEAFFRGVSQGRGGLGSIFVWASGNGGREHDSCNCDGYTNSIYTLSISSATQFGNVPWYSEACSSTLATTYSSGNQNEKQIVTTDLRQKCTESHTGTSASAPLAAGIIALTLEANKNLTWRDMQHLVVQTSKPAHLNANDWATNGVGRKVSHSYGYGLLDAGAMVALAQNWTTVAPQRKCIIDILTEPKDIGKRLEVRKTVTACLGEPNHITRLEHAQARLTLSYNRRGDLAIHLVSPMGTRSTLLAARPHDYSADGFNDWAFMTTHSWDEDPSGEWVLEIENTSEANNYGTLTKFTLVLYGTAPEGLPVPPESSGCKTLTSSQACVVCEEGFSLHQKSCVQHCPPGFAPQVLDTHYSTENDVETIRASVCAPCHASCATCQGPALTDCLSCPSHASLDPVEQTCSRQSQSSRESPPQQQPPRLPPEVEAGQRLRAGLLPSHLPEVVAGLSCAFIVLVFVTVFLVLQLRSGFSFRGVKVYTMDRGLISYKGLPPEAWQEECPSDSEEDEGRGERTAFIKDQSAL
# How it was run: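 Counterscreen measures cleavage of 2 microM BOC-RVRR-AMC, below its ~15 microM Km, by 5 nM full-length human furin at pH 7.0 after a 15-min compound preincubation. Inhibition derives from the 15-min fluorescence increase at 37C.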
# [15] = Confirmatory screen GU Rhodamine qHTS for Zika virus inhibitors qHTS (AID 1347157)
# How it was run: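 A qHTS format was used, with compound concentrations ranging up to 114 microM. Each compound was preincubated with 25 nM NS2B-NS3 protease, and the substrate was then added at 1.5 microM. Curves were fitted with a 4-parameter Hill model.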
# [16] = ZIKV-mCherry secondary qHTS for Zika virus inhibitors (AID 1347158); also: top concentration of the series differs between compounds
# How it was run: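 This orthogonal imaging screen measured ZIKV-mCherry infection of Vero cells exposed to compound, MOI 1, 48-72 h. Percent infection came from segmented nuclei scored mCherry-positive above 3 SD of negative controls.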
# [17] = tested on: Zika virus NS2B-NS3 protease (linked construct); assay: Confirmatory screen NINDS AMC qHTS for Zika virus inhibitors (AID 1347152)
# How it was run: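 IC50s from 4-parameter Hill fits of percent inhibition, based on AMC fluorescence gain (340/450 nm) over 15 min with 10 microM Bz-Nle-KRR-AMC. Enzyme: 1 nM linked NS2B-NS3 in Tris-HCl pH 8.0; 15-min compound preincubation.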
# [18] = Vero cells viability qHTS for Zika virus inhibitors (AID 1347167)
# How it was run: as §1
smiles,measurement,setting,value
COc1cc(/C=C(\C#N)C(=O)Nc2nnc(C(F)(F)F)s2)ccc1OCc1ccc(C(F)(F)F)cc1C(F)(F)F,Potency,[1],inactive
same,Potency,[2],inactive
same,outcome,[3],inactive
same,Potency,[4],inactive
same,Potency,[5],56.2 µM (active)
same,Potency,[6],2.12 µM (active)
same,Potency,[7],15.2 µM (active)
same,Potency,[8],1.75 µM (active)
same,Potency,[9],inactive
same,Potency,[10],14.1 µM (active)
same,outcome,[11],inactive
CC(C)NCC(O)COc1ccc(CC(N)=O)cc1 (stereo unspecified),Potency,[1],inactive
same,Potency,[2],inactive
same,outcome,[3],inactive
same,Potency,[12],inactive
same,Potency,[6],inactive
same,Potency,[13],inactive
same,"activity, negative = inhibition",[14],-1.35%
C[C@H](O)C(=O)C1=Nc2c(nc(N)[nH]c2=O)NC1,Potency,[1],inactive
same,Potency,[2],inactive
same,Potency,[12],inactive
same,Potency,[4],inactive
same,Potency,[5],44.7 µM (active)
same,Potency,[6],23.8 µM (active)
CCCCS(=N)(=O)CC[C@H](N)C(=O)O (stereo partly specified),Potency,[1],inactive
same,Potency,[2],inactive
same,outcome,[3],inactive
same,Potency,[12],inactive
same,Potency,[6],inactive
same,"activity, negative = inhibition",[14],-2.9%
O=c1onc2cnc3ccccc3n12,Potency,[1],inactive
same,Potency,[2],inactive
same,Potency,[12],inactive
same,Potency,[4],inactive
same,Potency,[5],56.2 µM (active)
same,Potency,[6],26.7 µM (active)
O=C(O)c1cc(=O)cc(C(=O)O)[nH]1,Potency,[1],inactive
same,Potency,[2],inactive
same,outcome,[3],inactive
same,Potency,[12],inactive
same,Potency,[5],inactive
same,Potency,[6],inactive
CCCn1c(=O)c2c(ncn2C)n(CCC)c1=O,Potency,[1],inactive
same,Potency,[2],inactive
same,outcome,[3],inactive
same,Potency,[12],inactive
same,Potency,[5],inactive
same,Potency,[6],inactive
same,Potency,[13],inactive
same,"activity, negative = inhibition",[14],-2.62%
N[C@H](C(=O)O)[C@H](O)C(=O)O,Potency,[1],inactive
same,Potency,[2],inactive
same,outcome,[3],inactive
same,Potency,[12],inactive
same,Potency,[6],inactive
same,Potency,[13],inactive
same,"activity, negative = inhibition",[14],-0.47%
Cc1nc(N=Nc2ccc(S(=O)(=O)O)cc2S(=O)(=O)O)c(COP(=O)(O)O)c(C=O)c1O,Potency,[1],inactive
same,Potency,[2],inactive
same,Potency,[12],inactive
same,Potency,[4],inactive
same,Potency,[5],inactive
same,Potency,Furin (Homo sapiens),inactive
same,Potency,[6],inactive
same,Potency,[13],inactive
same,Potency,[15],7.94 µM (active)
same,Potency,[16],inactive
same,Potency,[9],39.8 µM (active)
same,Potency,[10],3.98 µM (active)
same,"activity, negative = inhibition",[14],-11.6%
NC(N)=NC(N)=Nc1ccccc1,Potency,[1],inactive
same,Potency,[2],inactive
same,outcome,[3],inactive
same,Potency,[12],inactive
same,Potency,[6],inactive
same,Potency,[13],inactive
same,"activity, negative = inhibition",[14],-3.27%
COc1ccccc1N1CCN(CCCNc2c(C)c(=O)n(C)c(=O)n2C)CC1,Potency,[1],inactive
same,Potency,[2],inactive
same,outcome,[3],inactive
same,Potency,[12],inactive
same,Potency,Furin (Homo sapiens),inactive
same,Potency,[17],inactive
same,Potency,[7],inactive
same,Potency,[13],inactive
same,Potency,[8],inactive
same,"activity, negative = inhibition",[14],-1.72%
same,Potency,[18],inactive
same,outcome,[11],inactive
Cn1c(=O)c2[nH]c(C3CCCC3)nc2n(C)c1=O,Potency,[1],inactive
same,Potency,[2],inactive
same,outcome,[3],inactive
same,Potency,[12],inactive
same,Potency,[5],inactive
same,Potency,[6],inactive
same,Potency,[13],inactive
